# Bioassay records from PubChem.
# TexasRed fluor: Texas Red fluorescence interference in TRb-SRC2 counter-screen; TRb/SRC2 Texas Red total fluorescence interference; 280,000 tested, 0.29% active; Potency, µM (series often up to 106 µM), for the others: top-dose fluorescence change, negative = quenching; AID 1479; active = well fitted curve in either direction with a large enough effect; inconclusive = small, poorly fitted or top-dose-only effect; also: potency is read from the fitted curve at half-maximal effect; % is scaled to controls: 0 for no effect and ±100 for the full control effect
#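 Human TRb ligand-binding domain at 0.6 uM with 20 nM Texas Red SRC2 peptide in Tris buffer containing 1 uM T3 and 5% DMSO, incubated with compound 5 h at ambient temperature. Total fluorescence (555/632 nm) calculated as parallel + 2 × perpendicular.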
# TRb SRC2 PPI: disrupts binding of human TR beta to SRC2 | P10828 | TRbeta-SRC2 peptide binding, fluorescence polarization; receptor liganded with 1 µM T3 | Potency, µM (series often up to 106 µM), inactives show at the highest dose activity change, negative = inhibition, most hits filed as inhibitors | 280,000 tested, 0.065% active | AID 1469;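 also: potency is read from the fitted curve at half-maximal effect; plate controls were bound peptide for no effect and peptide without receptor for full effect; nearly all actives have a fitted effect of over 50% in size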
#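 Each compound concentration gave % activity, normalized to unbound and bound Texas Red SRC2 controls, from polarization read after 5 hr ambient incubation with T3-loaded human TRb LBD.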
# TSHR antag: antagonists of human thyroid stimulating hormone receptor | P16473 | AID 504810 | TSHR-expressing cells, TSH-stimulated cAMP HTRF, 2 h; hits give low values | 330,000 tested, 0.2% active | activity change, negative = inhibition, % at 11.5 µM;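 active = activity change below a set negative limit, meaning inhibition stronger than a set level, cut at about -70% in these data; inconclusive = activity change between two set negative limits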; also: % is scaled to controls: 0 for no effect and ±100 for the full control effect
# Target sequence (P16473 whole entry, looked up): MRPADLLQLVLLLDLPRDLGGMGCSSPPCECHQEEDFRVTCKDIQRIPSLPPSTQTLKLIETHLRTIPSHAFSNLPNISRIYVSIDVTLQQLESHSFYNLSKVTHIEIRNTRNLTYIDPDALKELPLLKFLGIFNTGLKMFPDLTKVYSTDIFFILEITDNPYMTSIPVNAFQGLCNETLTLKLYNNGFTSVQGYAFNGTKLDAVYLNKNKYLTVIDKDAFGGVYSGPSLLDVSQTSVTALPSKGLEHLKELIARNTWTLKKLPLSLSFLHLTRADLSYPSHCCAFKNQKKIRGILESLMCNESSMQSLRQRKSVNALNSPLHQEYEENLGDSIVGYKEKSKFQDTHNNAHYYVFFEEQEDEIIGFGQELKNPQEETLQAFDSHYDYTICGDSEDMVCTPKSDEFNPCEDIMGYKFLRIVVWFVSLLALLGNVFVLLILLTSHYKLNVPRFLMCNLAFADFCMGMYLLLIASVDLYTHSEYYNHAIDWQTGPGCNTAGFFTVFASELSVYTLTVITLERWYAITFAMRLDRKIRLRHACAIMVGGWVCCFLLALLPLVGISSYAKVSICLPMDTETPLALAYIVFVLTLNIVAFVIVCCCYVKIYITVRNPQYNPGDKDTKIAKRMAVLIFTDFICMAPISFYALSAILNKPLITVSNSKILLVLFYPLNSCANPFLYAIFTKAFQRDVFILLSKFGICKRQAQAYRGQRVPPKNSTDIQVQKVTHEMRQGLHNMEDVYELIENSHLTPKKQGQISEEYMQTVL
#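 Competitive HTRF cAMP read-out (cryptate anti-cAMP antibody, cAMP-d2; 30 min, room temperature) in freshly harvested TSHR cells. Compounds added before TSH at EC80 (4nM final), followed by 2 hours' incubation at 37 deg C.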
# NPSR antagonist: blocks cAMP signaling of the human neuropeptide S receptor; Q6W5P4; CHO-NPSR cells, cAMP TR-FRET, antagonist mode; Potency, µM (doses to about 38.3 µM), for inactives: at the top dose activity change, negative = inhibition, actives largely listed as inhibitors; 220,000 tested, 1% active; AID 1461; also: potency is read from the fitted curve at half-maximal effect; % is scaled to controls: 0 for no effect and ±100 for the full control effect; nearly all actives have a fitted effect of over 50% in size
# TCR act: T cell receptor activation; Potency, µM (top dose mostly 9.22 µM), without a hit: at the highest dose activation of IL-2 secretion, usual class: activators; primary human leukocytes, anti-CD3, IL-2 HTRF, 48 h; 330,000 tested, under 10 active; also: % of control where 0% means no effect
#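 Human primary leukocytes + a-CD3 beads + cpd, 48 hr; IL-2 in supernatant by HTRF (ex 320nm / em 665nm). No co-stimulatory signal supplied.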
# Coupling enz: coupling enzyme interference in Giardia aldolase counter-screen | coupling enzyme system counterscreen, AmpLite Red fluorescence | activity change, negative = inhibition, % at 58.2 µM, hits read low | 290,000 tested, 0.67% active | AID 2472; in the data active = activity change below about -30%; also: % is scaled to controls: 0 for no effect and ±100 for the full control effect
#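 Final compound at 57.5 uM, incubated 10 min at RT with coupling enzyme reagent (glyceraldehyde-3-phosphate), then 20 min with substrate and AmpLite Red detection. Fluorescence read at 525/598 nm; tests interference with the coupling assay, not aldolase inhibition.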
# * marks the source's active call; other numbers are inactive results; u = inconclusive; x = no result shown; ! = not confirmed by another sample; [ ] = dose if it differs, or a comment. This is a sample that favours compounds with a hit; in the whole collection about 1% have one here. Unless noted, calls follow the shape of the dose curve; as a rule, active = well fitted curve in the direction sought with a large enough effect; inconclusive = small, poorly fitted or top-dose-only effect, or another doubt; inactive = no such curve, though single readings can be large; an effect the other way counts as inactive or inconclusive.
SMILES,TexasRed fluor,TRb SRC2 PPI,TSHR antag,NPSR antagonist,TCR act,Coupling enz
CC1=CC(C)(C)Nc2ccc(OC(=O)CN3C(=O)CCC3=O)cc21,-1%,-2%,5,-12%[46.1 µM],-19%,-32*
CCCn1cc(S(=O)(=O)c2cccc(Cl)c2)c(=O)c2cc(F)c(N3CCOCC3)cc21,12%,2%,x,x,x,x
CC1(OC(=O)CCc2ccccc2)C(=O)C=C2C=C(c3ccc(C#N)cc3)N(CCN3CCOCC3)C=C2C1=O (configuration not stated),-1%[11.2 µM],1%[11.2 µM],-10,-8%,8%,-31*!
O=C(c1ccccc1Cl)N(C(=O)c1ccccc1Cl)c1nccc(-c2cccs2)n1,0%,3%,-6,-22%[46.1 µM],-3%,-42*
COc1ccc(-c2c(C)c3ccc(O)c(CN4CCC(C)CC4)c3oc2=O)cc1OC,0%,-2%,x,x,x,x
CCOC(=O)COc1ccc(CC)cc1C(=O)c1ccn2nc(-c3ccc(Cl)cc3)cc2n1,-9%,3%,x,x,x,x
CCCCn1cc(S(=O)(=O)c2ccc(CC)cc2)c(=O)c2cc(F)c(N3CCCC(C)C3)cc21 (configuration not stated),89µM*[quencher],-27%,x,x,x,x
c1ccc(-c2ccccc2OCCOCCN2CCOCC2)cc1,x,x,-25,x,-3%,-51*
Cc1c(C)c2cccnc2c2ncccc12,x,x,x,x,6%,x
Cc1cc(NC(=O)CSc2nc3cc(Cl)ccc3o2)no1,x,x,-3,x,1%,-1
Cc1cccc2cc(C#N)c(SCC(=O)NCc3cccs3)nc12,-1%,3%,1,7.9µM*,-3%[46.1 µM],2
COc1ccc(-n2ncc3c(NC4CCCC4)ncnc32)cc1,-1%,8%,x,x,x,x
COC(=O)CC1Oc2ccc(Cl)cc2-n2cc(-c3ccc(C)cc3)nc21 (configuration not stated),22µM*[quencher],-8%,x,x,x,x
CCN(c1ccccc1)S(=O)(=O)c1ccc(Cl)c(NC(=O)COC(=O)c2cc(O)c3ccccc3c2O)c1,-3%,-2%,14,-38%,x,-31*
COC(=O)c1c(-c2cccs2)csc1NC(=O)c1ccc(Br)cc1,u,-9%,x,x,x,x
CC(=O)OCC(=O)Nc1ccc([N+](=O)[O-])cc1Cl,-6%,-3%,-3,7%,0%,0
N=C(N)SCc1ccccn1,2%,7%,17,11%,0%[46.1 µM],-80*
CN(C)[C@H]1C(=O)C(C(=O)NCN2CCCC2)=C(O)[C@]2(O)C(=O)C3=C(O)c4c(O)cccc4[C@@](C)(O)[C@H]3C[C@@H]12,-2%[53 µM],-7%[53 µM],x,x,x,-36*
CCCCCCCCCCCCCCCO,-4%[201 µM],8%[201 µM],x,x,x,x
CCOc1cc(CNc2ccc(O)cc2)ccc1OCc1ccc(Cl)cc1Cl,19%,28µM*,-13,-24%[46.1 µM],3%,-52*
COc1cc2c(C#N)c(N3CCCC3)nc(N)c2c(N)n1,1%,10%,23,-18%,3%,-31*
CN1C(=O)/C(=C/C=C2/CCCN2C)N(C)C1=S,0%,-3%,-1,59%,0%,-42*
COc1ccc(NC(=O)NCc2cccnc2)c(OC)c1,x,x,-2,x,-7%,x
Brc1ccc(Oc2ccc(Br)cc2)cc1,-3%[201 µM],1%[201 µM],x,x,x,x
CC(=O)Nc1ccccc1-c1nc2ccccc2n(CC(=O)c2ccc(Br)cc2)c1=O,-2%,1%,x,x,x,x
SMILES,TexasRed fluor,TRb SRC2 PPI,TSHR antag,NPSR antagonist,TCR act,Coupling enz
Cc1ccc(S(=O)(=O)Nc2ccccc2N(C)S(=O)(=O)c2ccc(C)cc2)cc1,x,x,-75*,x,4%,x
CCOC(=O)c1ccc(N2CCN(c3cc(C)ccc3C)CC2)c(NC(=O)Nc2ccccc2)c1,-2%,-6%,x,x,x,x
COc1cccc(CS(=O)(=O)c2nnnn2-c2ccccc2)c1,1%,10%,x,x,x,2
CCC(C)NC(=O)CN1C(=O)CSc2ccc(S(=O)(=O)N3CCCC3)cc21 (configuration not stated),x,x,-125*,x,-7%,-2
CCCCCCNC(=O)N[C@H](C(=O)NCCC[C@H]1CN2C(=NC[C@H]2C)N1CCC(c1ccccc1)c1ccccc1)C(C)O (some centres not stated),1%,4%,-1,10µM*,x,0
Oc1ccc(C=Nc2cccc3ncccc23)c(O)c1,2%,-14%,-4,-17%[46.1 µM],-1%,-37*
COc1ccc(CC(C)NS(=O)(=O)c2ccc3c(c2)CCN3S(C)(=O)=O)cc1OC (configuration not stated),7.1µM*[quencher],-5%,16,x,-1%,x
CCN(Cc1cccc(S(=O)(=O)O)c1)c1ccc(C(=C2C=CC(=[N+](CC)Cc3cccc(S(=O)(=O)[O-])c3)C=C2)c2ccccc2)cc1,89µM*[quencher],u,x,x,x,x
O=C(O)c1cc(Br)ccn1,-1%,-3%,28,8%,5%,-8
CCn1cnc2cc(NCc3ccccc3Cl)ccc21,x,x,2,x,5%,1
CCCC1=NN2C(=N)/C(=C\c3ccc(SCc4ccco4)o3)C(=O)N=C2S1,50µM*[fluorescent],u,-18,-8%[46.1 µM],-2%,4
CN1C(=O)/C(=C/c2ccccc2OCc2cccc(F)c2)N(C)C1=S,-6%,1%,-3,u,1%,-37*
Cc1ccc(-n2c(SCc3ccccc3)nc3c([nH]c4ccccc43)c2=O)cc1,-2%,5%,x,x,x,x
COc1ccc(-n2ccc(-c3nn(-c4cccc(C(F)(F)F)c4)ccc3=O)n2)cc1,0%,0%,-13,-6%[46.1 µM],-9%,-7
CCc1ccc(OCC(=O)N(Cc2ccco2)Cc2ccccc2Cl)cc1,-3%,-3%,x,x,x,x
CCOC(=O)c1c(C)n(-c2ccc(C)cc2)c2c(C(C(C)=O)C(=O)O)c(Br)c(O)c(O)c12 (configuration not stated),2%,-15%,13,10µM*,3%,-34*
CSc1nnc(-c2ccco2)c(-c2ccco2)n1,-12%,0%,-1,u,4%,-34*
CC(=O)/C(=N/Nc1ccccc1)Sc1nnc(CCc2ccccc2)n1-c1ccccc1,0.35µM*[quencher],u,32,-22%,-4%[46.1 µM],-1
Cc1cc(/C=C2\SC(=Nc3ccc(F)cc3)NC2=O)c(C)n1-c1ccc(S(N)(=O)=O)cc1,-1%,4%,-8,10µM*,-3%,-7
CC(C)NC(=O)CN1C(=O)CSc2ccc(S(=O)(=O)N3CCCC3)cc21,x,x,22,x,-3%,0
O=C(CSc1nnc(-c2ccco2)c(-c2ccco2)n1)Nc1ccccc1,45µM*[quencher],-6%,-3,-16%[46.1 µM],1%,-30*
